# Reference: PubChem BioAssay AID1835 (Johns Hopkins Ion Channel Center, 2009)
# Hit rate of the full screen: of about 2,400 compounds, about 750 (31%) were called active. The list shows a part of the results. Unmarked numbers belong to inactive results.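 How the source made its calls: active means median signal gain over dofetilide-blocked control wells reaching their mean plus 3 SD, so readout 1 at least 0; inactive means the rest.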
# Biological target: Voltage-gated inwardly rectifying potassium channel KCNH2 (Homo sapiens) (UniProt Q12809)
# Sequence (Q12809 whole entry, looked up): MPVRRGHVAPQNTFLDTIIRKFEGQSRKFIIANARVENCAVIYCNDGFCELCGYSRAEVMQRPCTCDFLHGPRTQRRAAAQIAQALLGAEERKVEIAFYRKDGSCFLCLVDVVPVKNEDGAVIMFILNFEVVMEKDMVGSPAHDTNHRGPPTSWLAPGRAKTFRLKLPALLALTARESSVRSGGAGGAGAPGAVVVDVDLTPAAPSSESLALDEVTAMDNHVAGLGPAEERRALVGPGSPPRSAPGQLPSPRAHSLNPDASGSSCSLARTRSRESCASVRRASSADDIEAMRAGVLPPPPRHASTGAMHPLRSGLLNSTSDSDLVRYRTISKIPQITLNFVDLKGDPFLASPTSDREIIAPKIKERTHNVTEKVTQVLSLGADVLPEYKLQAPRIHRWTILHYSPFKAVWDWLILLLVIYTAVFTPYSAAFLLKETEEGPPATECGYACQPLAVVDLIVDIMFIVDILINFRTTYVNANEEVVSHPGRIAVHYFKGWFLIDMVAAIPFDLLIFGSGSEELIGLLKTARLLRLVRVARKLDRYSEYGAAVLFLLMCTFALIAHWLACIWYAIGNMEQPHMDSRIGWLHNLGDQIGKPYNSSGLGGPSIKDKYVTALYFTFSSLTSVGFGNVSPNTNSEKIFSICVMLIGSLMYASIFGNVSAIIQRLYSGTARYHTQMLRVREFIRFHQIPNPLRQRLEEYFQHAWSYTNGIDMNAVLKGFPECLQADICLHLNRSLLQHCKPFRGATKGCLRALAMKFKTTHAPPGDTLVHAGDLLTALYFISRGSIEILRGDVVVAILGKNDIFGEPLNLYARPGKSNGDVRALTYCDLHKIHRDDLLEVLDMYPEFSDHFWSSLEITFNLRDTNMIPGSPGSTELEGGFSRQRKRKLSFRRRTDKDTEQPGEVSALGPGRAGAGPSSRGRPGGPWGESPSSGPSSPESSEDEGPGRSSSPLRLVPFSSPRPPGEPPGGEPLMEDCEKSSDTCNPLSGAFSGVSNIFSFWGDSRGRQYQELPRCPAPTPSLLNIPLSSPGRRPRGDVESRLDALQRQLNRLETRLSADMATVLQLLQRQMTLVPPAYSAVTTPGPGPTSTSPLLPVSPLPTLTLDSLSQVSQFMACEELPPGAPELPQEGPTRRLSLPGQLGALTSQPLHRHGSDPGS
# Assay: modulators restoring hERG flux under dofetilide – cell-based, thallium flux, duplicate retest, dofetilide IC70, confirmation (AID 1835)
# Conditions: hERG cell line, FluxOR thallium flux, dofetilide-blocked; at 10 µM; stronger effect = higher value
row,Structure (SMILES),"activity increase over dofetilide control, less the hit threshold"
1,Cc1ccc(/C=C/C(=O)c2ccccc(=O)c2O)cc1C,8% (active)
2,CCO/C=C1\N=C(c2ccc(F)cc2)OC1=O,-5%
3,O=[N+]([O-])C1=CC=C2C(=NC3(CCCCC3)N2O)C1=NC1CCCCC1,-15%
4,CCCN(CCC)C(=S)NC(=O)c1ccc(-c2ccccc2)cc1,97% (active)
5,Cc1ccccc1NP(=O)(c1ccccc1)c1nc2ccccc2s1 (stereo not given),-8%
6,CCN1CCCC(CO)(Cc2ccccc2)C1 (stereo not given),-8%
7,COc1ccc(C)cc1-n1nnnc1SCc1nc2ccccc2c(=O)[nH]1,-16%
8,O=C(/C=C/c1ccccc1)c1cc(Br)ccc(=O)c1O,19% (active)
9,CCOC(=O)c1cnc(-n2nc(C)cc2C)nc1NNc1nc(-c2ccccc2)cc(-c2ccccc2)n1,-12%
10,COCCCn1c(=S)[nH]c2c(sc3ccccc32)c1=O,-3%
11,CCCOc1ccc(OC(=O)c2ccc(Br)o2)cc1,14% (active)
12,Cc1cccc(NC(=O)CCNC(=O)c2ccco2)c1C,-13%
13,Cc1ccc(O)c(Sc2cc(C)ccc2O)c1,-34%
14,COc1ccc(NC(=O)C(=O)NNC(=O)c2ccc(Cl)cc2Cl)cc1,59% (active)
15,CC1=CC(=O)C(C(C)C)=CC1=NC(=O)c1ccc(C)cc1,-36%
16,O=C1OC(/C=C/c2ccc(Cl)cc2Cl)=NC/1=C\c1cccs1,-7%
17,COC(=O)c1cc2sc(Cl)cc2n1CC(=O)NCC1CCCO1 (stereo not given),-8%
18,CCn1ncc(Cl)c1C(=O)NC(=S)Nc1ccccc1Br,46% (active)
19,S=c1[nH]c2ccccc2c2ccccc12,-3%
20,COc1ccc2nc(N=Nc3c(O)ccc4ccccc34)sc2c1,31% (active)
21,CSc1ccccc1C(=O)NCc1ccc(C)cc1,-16%
22,O=C(O)CCSc1ncnc2sc(-c3ccccc3)cc12,9% (active)
23,Cc1ccc(OCc2ccoc2C(=O)O)cc1C,11% (active)
24,S=c1nc(-c2ccccc2)[nH]c2ccc(Br)cc12,95% (active)

row,Structure (SMILES),"activity increase over dofetilide control, less the hit threshold"
1,COCCn1c(=S)[nH]c2sc3c(c2c1=O)CCCC3,28% (active)
2,c1ccc(Oc2cccc(OCCn3cncn3)c2)cc1,-4%
3,O=c1c2cc(Br)ccc2nc(-c2ccccc2)n1O,45% (active)
4,O=C(c1ccc(CS(=O)c2cccc(Cl)c2)o1)N1CCCCCC1 (stereo not given),-7%
5,CCCCn1c(=S)[nH]c2ccccc2c1=O,3% (active)
6,Cc1cc(Cl)c(S(N)(=O)=O)cc1OCC(=O)NC1CCCCC1,-8%
7,Cn1c(O)c(N=Nc2nc(-c3ccccc3)cs2)c2ccccc21,65% (active)
8,O=C(CSc1cn(CC(=O)N2CCCC2)c2ccccc12)NCC1CCCO1 (stereo not given),-28%
9,Cc1cc(C)c(S(=O)(=O)c2ccccc2)c(OC(=O)c2c(F)cccc2Cl)n1,-30%
10,CS(=O)(=O)N1CCC(C(=O)Nc2c(F)cccc2F)CC1,-6%
11,C=Cc1ccc(Cn2c(=O)n(CCCOC)c(=O)c3sccc32)cc1,-14%
12,O=C(O)C[C@H]1c2cc(F)ccc2S(=O)(=O)N1C1CCCCC1,-15%
13,O=C(c1cccc(C(F)(F)F)c1)C1CCCN(C(=O)CCn2cnnn2)C1 (stereo not given),-3%
14,COC(=O)c1sc(NC(=S)NC(=O)c2ccc(C)cc2)nc1C,-3%
15,CCc1cc2cc(C)cc(C)c2[nH]c1=S,14% (active)
16,CC(C)C(NC(=O)c1ccccc1)C(=O)N/N=C\c1ccco1 (stereo not given),-17%
17,CCCCOC(=O)Cn1c2ccc(OC)cc2c2nc3ccccc3nc21,-28%
18,O=C(Nc1ccc2[nH]c(=S)sc2c1)Nc1ccccc1F,-16%
19,Cn1c(=S)[nH]c2scc(-c3cccs3)c2c1=O,60% (active)
20,O=C(NNc1c(F)c(F)cc(F)c1F)c1cc2ccccc2oc1=O,-20%
21,O=C(NC(=S)N1CCCc2ccccc21)c1ccccc1,-18%
22,Cc1ccc(NC(=O)c2ccc(CNS(=O)(=O)c3cccc(C(F)(F)F)c3)cc2)cc1,-1%
23,CC(C)NC(=S)N/N=C/c1ccc(C(C)(C)C)cc1,-13%
24,CNC(=S)Nc1sc2c(c1C(=O)OC)CCC2,17% (active)

row,Structure (SMILES),"activity increase over dofetilide control, less the hit threshold"
1,Cc1c(C(=O)NNC(=O)c2ccncc2)oc2ccc(Br)cc12,-12%
2,Cc1ccc2[nH]c(C(=O)O)c(-c3ccccc3)c2c1,-16%
3,CCOC(=O)N1CCN(C(=O)COC(=O)c2cc(Cl)c(O)c(Cl)c2)CC1,5% (active)
4,CCN1CCN(CCNC(=O)CCCn2nc(C)c3c(C)n(-c4ccc(C)cc4)nc3c2=O)CC1,-8%
5,CC(C)c1cccc(C(C)C)c1NC(=O)COC(=O)[C@H](C)NC(N)=O,-11%
6,Cc1ccc(-c2nc3ccc(Cl)cc3c(=O)n2O)cc1,78% (active)
7,CCOC(=O)C1CCN(C(=O)CCS(=O)(=O)c2ccc3c(c2)CCN3C(=O)CC)CC1,-17%
8,COc1ccccc1NC(=O)C(=O)NNC(=O)c1ccco1,35% (active)
9,COc1ccc(-c2cc(C(F)(F)F)nc(N3CCCCC3)n2)cc1OC,-19%
10,Cc1cc(C(=O)NNC2CC(=O)N(c3ccc4ccccc4c3)C2=O)c(C)o1 (stereo not given),-6%
11,O=C(NCCCN1CCCC1=O)c1ccc(OC(F)(F)F)cc1,-18%
12,O=C(c1csc(Nc2ccccc2Cl)n1)N1CCCC1,6% (active)
13,CCOC(=O)C1=C(Cn2cnc3ccccc32)NC(=O)NC1c1cc(C)ccc1C (stereo not given),-10%
14,Cc1c(C)c2ccc(OCC(=O)N[C@@H](Cc3ccccc3)C(=O)O)cc2oc1=O,2% (active)
15,O=C(c1cccc2c1-c1ccccc1C2)N1CCCCC1,-17%
16,Cn1c(O)c(N=NC(=S)Nc2ccccc2F)c2cc(S(=O)(=O)N3CCOCC3)ccc21,-22%
17,COc1cc(OC)cc(C(=O)O/N=C(\N)c2cccc(C)c2)c1,-14%
18,COc1ccc(C)cc1S(=O)(=O)NC1CCCCC1,-5%
19,CCOc1ccc(NC(=O)CS(=O)CC(=O)NC2CCCc3ccccc32)cc1 (stereo not given),-7%
20,CC1CCN(c2ccccc2NC(=S)NC(=O)c2ccco2)CC1,-6%
21,CC(/C=C1\N=C(SCc2ccccc2Cl)SC1=O)=C\c1ccccc1,-9%
22,C/C(=N\NC(=O)c1cc2ccccc2cc1O)c1cc2ccccc2o1,95% (active)
